Test results: the supplement of paper PMC6279402
Structures can show the parent of a compound that is named as a salt. ± gives the standard deviation of the averaged measurements.

Test system: A549
Test: relative viability (normalised to negative control = 1, bortezomib = 0) (fraction); higher = less cytotoxic
Conditions: inflammatory serum-free RHB-A with cytokines + LPS, 5 d + 24 h CellTiter-Blue
[1] = compound 30 nM, GSK126 pretreatment: 5 uM GSK126
[2] = compound 30 nM, GSK126 pretreatment: none (vehicle)
[3] = compound 300 nM, GSK126 pretreatment: 5 uM GSK126
[4] = compound 300 nM, GSK126 pretreatment: none (vehicle)

SMILES | relative viability [1] | relative viability [2] | relative viability [3] | relative viability [4]
Clc1ccc(C2(c3ccc(-c4cn[nH]c4)cc3)CCNCC2)cc1 | 0.706 ± 0.086 | 0.77 ± 0.055 | 0.734 ± 0.044 | 0.854 ± 0.012
C=CC(=O)Nc1cccc(Oc2nc(Nc3ccc(N4CCN(C)CC4)cc3OC)ncc2Cl)c1 | 0.978 ± 0.051 | 0.897 ± 0.034 | 0.782 ± 0.086 | 0.87 ± 0.095
CCCS(=O)(=O)Nc1ccc(F)c(C(=O)c2c[nH]c3ncc(-c4ccc(Cl)cc4)cc23)c1F [vemurafenib] | 0.86 ± 0.082 | 0.848 ± 0.071 | 1 ± 0.051 | 1.02 ± 0.061
CN(C)Cc1cccc(N=C(c2ccccc2)c2c(O)[nH]c3cc(C(N)=O)ccc23)c1 | 0.984 ± 0.17 | 0.911 ± 0.16 | 1.08 ± 0.2 | 0.942 ± 0.13
CNC(=O)c1c(F)cccc1Nc1nc(Nc2cc3c(cc2OC)CCN3C(=O)CN(C)C)nc2[nH]ccc12 | 0.762 ± 0.059 | 0.792 ± 0.067 | 0.295 ± 0.019 | 0.431 ± 0.015
N#CCNC(=O)c1ccc(-c2ccnc(Nc3ccc(N4CCOCC4)cc3)n2)cc1 | 0.933 ± 0.027 | 0.961 ± 0.042 | 1.22 ± 0.083 | 1.4 ± 0.038
N#Cc1ccc(C(c2ccc(C#N)cc2)n2cncn2)cc1 [Letrozole] | 0.756 ± 0.011 | 0.7993 ± 0.0055 | 0.832 ± 0.063 | 0.932 ± 0.037
CC(C)Cn1cnc2c(N)nc3ccccc3c21 [Imiquimod] | 0.8017 ± 0.004 | 0.794 ± 0.058 | 0.863 ± 0.059 | 0.911 ± 0.019
C[C@@H]1CCN(C(=O)CC#N)C[C@@H]1N(C)c1ncnc2[nH]ccc12 | 1.05 ± 0.18 | 0.99 ± 0.17 | 1.31 ± 0.067 | 1.28 ± 0.1
O=c1[nH]c(=O)n([C@H]2C[C@H](O)[C@@H](CO)O2)cc1F [Floxuridine] | 0.895 ± 0.018 | 0.886 ± 0.058 | 0.903 ± 0.037 | 0.908 ± 0.05
CC/C(=C(\c1ccccc1)c1ccc(OCCN(C)C)cc1)c1ccccc1 [Tamoxifen citrate] | 0.967 ± 0.075 | 0.863 ± 0.019 | 0.909 ± 0.13 | 0.972 ± 0.024
Nc1ncnc2c1c(-c1cnc3[nH]ccc3c1)nn2C1CCCC1 | 0.767 ± 0.06 | 0.797 ± 0.071 | 0.494 ± 0.039 | 0.533 ± 0.069
NC1(Cc2ccc(Cl)cc2)CCN(c2ncnc3[nH]ccc23)CC1 | 0.832 ± 0.029 | 0.844 ± 0.05 | 0.839 ± 0.1 | 0.875 ± 0.023
CS(=O)(=O)CCNCc1ccc(-c2ccc3ncnc(Nc4ccc(OCc5cccc(F)c5)c(Cl)c4)c3c2)o1 [Lapatinib ditosylate; Lapatinib; Lapatinib Ditosylate] | 0.811 ± 0.091 | 0.826 ± 0.083 | 0.594 ± 0.11 | 0.562 ± 0.057
CO[C@@H](C(=O)N1Cc2[nH]nc(NC(=O)c3ccc(N4CCN(C)CC4)cc3)c2C1)c1ccccc1 | 0.626 ± 0.07 | 0.622 ± 0.05 | 0.488 ± 0.032 | 0.504 ± 0.058
COc1cc([C@@H]2c3cc4c(cc3[C@@H](O[C@@H]3O[C@@H]5CO[C@@H](c6cccs6)O[C@H]5[C@H](O)[C@H]3O)[C@H]3COC(=O)[C@H]23)OCO4)cc(OC)c1O [Teniposide] | 0.861 ± 0.062 | 0.777 ± 0.076 | 0.685 ± 0.037 | 0.544 ± 0.072
CN(C)c1nc(N(C)C)nc(N(C)C)n1 [Altretamine] | 0.861 ± 0.011 | 0.87 ± 0.045 | 0.931 ± 0.02 | 0.887 ± 0.095
C[C@@H](CN1CC(=O)NC(=O)C1)N1CC(=O)NC(=O)C1 [Dexrazoxone; Dexrazoxane] | 0.828 ± 0.054 | 0.832 ± 0.093 | 0.859 ± 0.048 | 0.908 ± 0.13
CCCCC(=O)OCC(=O)[C@]1(O)Cc2c(O)c3c(c(O)c2[C@@H](O[C@H]2C[C@H](NC(=O)C(F)(F)F)[C@H](O)[C@H](C)O2)C1)C(=O)c1c(OC)cccc1C3=O [Valrubicin] | 0.989 ± 0.055 | 1.01 ± 0.042 | 0.899 ± 0.027 | 0.879 ± 0.041

SMILES | relative viability [1] | relative viability [2] | relative viability [3] | relative viability [4]
Nc1ncn([C@H]2C[C@H](O)[C@@H](CO)O2)c(=O)n1 [5-Aza-2'-deoxycytidine; Decitabine] | 0.841 ± 0.15 | 0.715 ± 0.17 | 0.86 ± 0.18 | 0.836 ± 0.13
Cc1[nH]c(/C=C2\C(=O)Nc3ccccc32)c(C)c1CCC(=O)O | 0.78 ± 0.0017 | 0.775 ± 0.032 | 0.786 ± 0.08 | 0.772 ± 0.029
CN(C)C/C=C/C(=O)Nc1cc2c(Nc3ccc(F)c(Cl)c3)ncnc2cc1O[C@H]1CCOC1 [BIBW2992; BIBW2992(Tovok)] | 0.389 ± 0.018 | 0.374 ± 0.028 | 0.281 ± 0.036 | 0.328 ± 0.052
O=C(Nc1ccc(OC(F)(F)F)cc1)c1sccc1NCc1ccnc2ccccc12 | 1.07 ± 0.025 | 1.05 ± 0.035 | 1.15 ± 0.16 | 1.2 ± 0.036
OC[C@H]1O[C@@H](n2cnc3c2N=CNC[C@H]3O)C[C@@H]1O [Pentostatin] | 0.908 ± 0.068 | 0.918 ± 0.062 | 0.931 ± 0.076 | 0.914 ± 0.056
CC[C@@H]1C(=O)N(C)c2cnc(Nc3ccc(C(=O)NC4CCN(C)CC4)cc3OC)nc2N1C1CCCC1 | 0.451 ± 0.03 | 0.362 ± 0.021 | 0.212 ± 0.04 | 0.215 ± 0.02
O=C(O)C(=O)O.[NH-][C@@H]1CCCC[C@H]1[NH-].[Pt+2] [Oxaliplatin] | 0.792 ± 0.077 | 0.782 ± 0.1 | 0.79 ± 0.088 | 0.796 ± 0.037
CN(C)Cc1cccc(N=C(c2ccccc2)c2c(O)[nH]c3cc(C(=O)N(C)C)ccc23)c1 | 0.839 ± 0.14 | 0.864 ± 0.16 | 0.954 ± 0.16 | 1.04 ± 0.16
C[C@]12CC[C@H](O)CC1=CC[C@@H]1[C@@H]2CC[C@]2(C)C(c3cccnc3)=CC[C@@H]12 [Abiraterone] | 0.893 ± 0.12 | 0.869 ± 0.13 | 0.937 ± 0.15 | 1.03 ± 0.098
CC[C@@]1(O)C(=O)OCc2c1cc1n(c2=O)Cc2cc3c(CN(C)C)c(O)ccc3nc2-1 [Topotecan HCl; Topotecan hydrochloride] | 0.421 ± 0.033 | 0.383 ± 0.021 | 0.317 ± 0.026 | 0.221 ± 0.038
N#CC(=C(/N)Sc1ccccc1N)/C(C#N)=C(/N)Sc1ccccc1N | 0.835 ± 0.084 | 0.825 ± 0.11 | 0.61 ± 0.084 | 0.684 ± 0.12
Oc1ncnc2[nH]ncc12 [Allopurinol] | 0.988 ± 0.076 | 0.996 ± 0.03 | 0.952 ± 0.11 | 0.974 ± 0.066
CN(C)/N=N/c1[nH]cnc1C(N)=O [Dacarbazine] | 0.931 ± 0.18 | 0.992 ± 0.11 | 1.05 ± 0.11 | 1.07 ± 0.031
Cn1cc(C2=C(c3ccc(Cl)cc3Cl)C(=O)NC2=O)c2ccccc21 | 0.787 ± 0.042 | 0.778 ± 0.046 | 0.695 ± 0.079 | 0.802 ± 0.05
NC(=O)c1ccc(-c2nc(-c3ccccn3)c(-c3ccc4c(c3)OCO4)[nH]2)cc1 | 0.825 ± 0.08 | 0.814 ± 0.1 | 0.817 ± 0.073 | 0.882 ± 0.1
CCc1c2c(nc3ccc(OC(=O)N4CCC(N5CCCCC5)CC4)cc13)-c1cc3c(c(=O)n1C2)COC(=O)[C@]3(O)CC [Irinotecan HCl; Irinotecan hydrochloride] | 0.898 ± 0.038 | 0.895 ± 0.018 | 0.931 ± 0.037 | 0.917 ± 0.031
COc1cc2c(Oc3ccc4[nH]c(C)cc4c3F)ncnc2cc1OCCCN1CCCC1 [Cediranib(AZD2171)] | 0.943 ± 0.053 | 0.968 ± 0.019 | 0.981 ± 0.11 | 0.996 ± 0.051
FC(F)(F)c1ccc(/C=C/c2nc(COc3ccc(CCCCn4ccnn4)cc3)co2)cc1 [Mubritinib (TAK 165)] | 0.798 ± 0.028 | 0.837 ± 0.061 | 0.561 ± 0.081 | 0.94 ± 0.011
CCOc1cc2ncc(C#N)c(Nc3ccc(F)c(Cl)c3)c2cc1NC(=O)/C=C/CN(C)C [Pelitinib] | 0.562 ± 0.038 | 0.504 ± 0.012 | 0.0719 ± 0.015 | 0.0851 ± 0.02

SMILES | relative viability [1] | relative viability [2] | relative viability [3] | relative viability [4]
S=P(N1CC1)(N1CC1)N1CC1 [Thiotepa] | 1.01 ± 0.054 | 0.949 ± 0.017 | 0.919 ± 0.064 | 0.935 ± 0.032
Nc1nc2[nH]cnc2c(=S)[nH]1 [Thioguanine] | 0.978 ± 0.039 | 0.929 ± 0.043 | 0.917 ± 0.045 | 1 ± 0.073
CC(C)(C)c1cnc(CSc2cnc(NC(=O)C3CCNCC3)s2)o1 | 0.859 ± 0.1 | 0.811 ± 0.056 | -0.00432 ± 0.0019 | -0.0017 ± 0.0016
NC(=O)NO [Hydroxyurea] | 0.998 ± 0.13 | 1.05 ± 0.1 | 1.09 ± 0.071 | 1.06 ± 0.05
O=C1c2ccccc2-c2n[nH]c3cccc1c23 | 0.785 ± 0.1 | 0.796 ± 0.078 | 0.801 ± 0.075 | 0.894 ± 0.15
CCOc1ccn(-c2ccc(F)cc2)c(=O)c1C(=O)Nc1ccc(Oc2ccnc(N)c2Cl)c(F)c1 | 0.905 ± 0.21 | 0.914 ± 0.17 | 0.977 ± 0.21 | 1.08 ± 0.16
O=C1c2c(O)ccc(O)c2C(=O)c2c(NCCNCCO)ccc(NCCNCCO)c21 [Mitoxantrone; Mitoxantrone dihydrochloride] | 0.483 ± 0.02 | 0.376 ± 0.022 | 0.148 ± 0.013 | 0.137 ± 0.008
C[C@]12CC[C@@H]3c4ccc(O)cc4C[C@@H](CCCCCCCCC[S+]([O-])CCCC(F)(F)C(F)(F)F)[C@H]3[C@@H]1CC[C@@H]2O (stereo partly drawn) [Fulvestrant] | 0.901 ± 0.098 | 0.836 ± 0.039 | 0.85 ± 0.065 | 0.855 ± 0.024
CS(=O)(=O)OCCCCOS(C)(=O)=O [Busulfan] | 0.889 ± 0.017 | 0.865 ± 0.038 | 0.916 ± 0.067 | 0.893 ± 0.024
Nc1ccn([C@@H]2O[C@H](CO)[C@@H](O)[C@@H]2O)c(=O)n1 | 0.833 ± 0.016 | 0.79 ± 0.088 | 0.668 ± 0.094 | 0.475 ± 0.1
NC(=O)Nc1cc(-c2cccc(F)c2)sc1C(=O)N[C@H]1CCCNC1 | 0.407 ± 0.061 | 0.389 ± 0.034 | 0.253 ± 0.082 | 0.194 ± 0.021
Cn1cc(-c2ccc3nnc(C(F)(F)c4ccc5ncccc5c4)n3n2)cn1 | 0.954 ± 0.11 | 0.904 ± 0.029 | 1.001 ± 0.009 | 0.947 ± 0.026
O=NN(CCCl)C(=O)NC1CCCCC1 [Lomustine, CCNU; Lomustine] | 0.967 ± 0.15 | 0.973 ± 0.15 | 1.03 ± 0.11 | 0.976 ± 0.079
Cc1cc(Nc2nc(N[C@@H](C)c3ccc(F)cc3)c(C#N)cc2F)n[nH]1 | 1.23 ± 0.055 | 1.16 ± 0.11 | 0.269 ± 0.021 | 0.309 ± 0.027
COc1cccc2cc(-c3nc(C4CCC(C(=O)O)CC4)n4ncnc(N)c34)[nH]c12 (stereo not drawn) | 0.815 ± 0.016 | 0.797 ± 0.045 | 0.588 ± 0.07 | 0.718 ± 0.055
O=C1C(c2c(O)[nH]c3ccccc23)=Nc2ccccc21 [Indirubin; INDIRUBIN] | 0.788 ± 0.038 | 0.796 ± 0.041 | 0.762 ± 0.078 | 0.807 ± 0.045
COc1cc2nccc(Oc3ccc(NC(=O)C4(C(=O)Nc5ccc(F)cc5)CC4)cc3)c2cc1OC [XL184; Cabozantinib] | 0.903 ± 0.061 | 0.875 ± 0.12 | 0.986 ± 0.043 | 0.974 ± 0.014
O=C1NC(=O)/C(=C/c2ccc3c(c2)OC(F)(F)O3)S1 | 0.939 ± 0.15 | 0.969 ± 0.17 | 1.01 ± 0.14 | 0.968 ± 0.092
CO[C@H](C(=O)[C@@H](O)[C@@H](C)O)[C@@H]1Cc2cc3cc(O[C@H]4C[C@@H](O[C@H]5C[C@@H](O)[C@H](O)[C@@H](C)O5)[C@H](O)[C@@H](C)O4)c(C)c(O)c3c(O)c2C(=O)[C@H]1O[C@H]1C[C@@H](O[C@H]2C[C@@H](O[C@H]3C[C@](C)(O)[C@H](O)[C@@H](C)O3)[C@@H](O)[C@@H](C)O2)[C@H](O)[C@@H](C)O1 [Plicamycin] | 0.1 ± 0.012 | 0.183 ± 0.058 | 0.00825 ± 0.00088 | 0.0263 ± 0.0054
